Source: ChEMBL document CHEMBL2218924, “A broad activity screen in support of a chemogenomic map for kinase signalling research and drug discovery” (Biochem J, 2013)

What follows are molecules tested against Macrophage-stimulating protein receptor (Homo sapiens) (UniProt Q04912). Settings: at 10 µM.
Chain of Macrophage-stimulating protein receptor (Homo sapiens) (Q04912 25-304 limits assumed): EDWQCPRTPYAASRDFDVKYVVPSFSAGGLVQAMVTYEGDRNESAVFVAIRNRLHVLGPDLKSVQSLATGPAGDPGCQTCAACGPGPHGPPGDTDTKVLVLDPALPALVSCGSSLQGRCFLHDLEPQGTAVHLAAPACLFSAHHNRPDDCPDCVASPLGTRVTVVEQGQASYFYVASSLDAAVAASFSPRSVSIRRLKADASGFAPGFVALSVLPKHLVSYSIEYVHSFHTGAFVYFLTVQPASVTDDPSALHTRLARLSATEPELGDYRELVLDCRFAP
Chain of Macrophage-stimulating protein receptor (Homo sapiens) (Q04912 310-1400 limits assumed): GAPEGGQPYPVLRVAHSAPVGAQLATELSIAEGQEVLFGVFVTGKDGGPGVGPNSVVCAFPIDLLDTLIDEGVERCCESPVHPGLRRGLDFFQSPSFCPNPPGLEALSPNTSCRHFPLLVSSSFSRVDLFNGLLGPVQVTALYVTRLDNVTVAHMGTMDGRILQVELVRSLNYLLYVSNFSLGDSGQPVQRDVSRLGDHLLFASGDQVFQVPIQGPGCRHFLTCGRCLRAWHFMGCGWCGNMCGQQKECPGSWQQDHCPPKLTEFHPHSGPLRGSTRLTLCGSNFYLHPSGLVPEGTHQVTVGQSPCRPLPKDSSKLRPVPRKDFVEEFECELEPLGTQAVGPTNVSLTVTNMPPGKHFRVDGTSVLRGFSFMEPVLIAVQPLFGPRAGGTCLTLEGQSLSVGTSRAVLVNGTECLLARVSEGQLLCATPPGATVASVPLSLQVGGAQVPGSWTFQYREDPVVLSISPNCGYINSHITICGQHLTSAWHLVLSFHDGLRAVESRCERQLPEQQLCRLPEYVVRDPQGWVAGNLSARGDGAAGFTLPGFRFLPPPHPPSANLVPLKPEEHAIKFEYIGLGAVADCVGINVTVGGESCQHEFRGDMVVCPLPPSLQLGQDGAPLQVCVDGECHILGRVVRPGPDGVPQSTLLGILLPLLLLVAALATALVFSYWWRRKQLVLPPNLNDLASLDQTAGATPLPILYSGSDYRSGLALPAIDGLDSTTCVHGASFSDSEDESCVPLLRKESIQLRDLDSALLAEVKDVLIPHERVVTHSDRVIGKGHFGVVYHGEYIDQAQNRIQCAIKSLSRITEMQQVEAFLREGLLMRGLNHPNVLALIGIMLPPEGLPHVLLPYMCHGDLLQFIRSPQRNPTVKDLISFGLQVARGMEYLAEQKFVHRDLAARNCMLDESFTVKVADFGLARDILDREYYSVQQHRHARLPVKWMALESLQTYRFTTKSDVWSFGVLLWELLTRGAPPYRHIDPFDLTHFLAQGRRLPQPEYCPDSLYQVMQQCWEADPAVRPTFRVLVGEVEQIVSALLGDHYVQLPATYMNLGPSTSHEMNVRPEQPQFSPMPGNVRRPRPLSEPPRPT
Work on CC(C)[C@H](CO)Nc1nc(Nc2cccc(Cl)c2)c2ncn(C(C)C)c2n1 yielded a residual activity of 86%.
With COC(=O)[C@@]1(O)C[C@H]2O[C@]1(C)n1c3ccccc3c3c4c(c5c6ccccc6n2c5c31)C(=O)NC4 the residual activity was 3%.
In the case of N/C(=N\[N+](=O)[O-])N/N=C\c1ccc(-c2cccc([N+](=O)[O-])c2)o1, the residual activity is reported as 63%.
Work on COc1cc2ncnc(Nc3ccc(OCc4ccccc4)cc3)c2cc1OC yielded a residual activity of 80%.
O=c1[nH]c2ccccc2n1C1CCN(Cc2ccc(-c3nc4cc5[nH]cnc5cc4nc3-c3ccccc3)cc2)CC1 was tested, and the residual activity was 79%.
CCn1cnc2c(Nc3cccc(Cl)c3)nc(N[C@@H]3CCCC[C@@H]3N)nc21 was tested, and the residual activity was 77%.
Work on C[S+]([O-])c1ccc(-c2nc(-c3ccc(F)cc3)c(-c3ccncc3)[nH]2)cc1 (stereo not drawn) yielded a residual activity of 109%.
Molecule O=C1Nc2ccc3ncsc3c2/C1=C/c1c[nH]cn1 has a residual activity of 11%.
For c1cc(-c2cnn3cc(-c4ccc(OCCN5CCCCC5)cc4)cnc23)ccn1, the residual activity was 83%.
In the case of COc1cc(OC)c(/C=C2\C(=O)Nc3ccccc32)c(OC)c1, the residual activity is reported as 72%.
In the case of COc1ccc2c(c[n+](C)c3c4cc5c(cc4ccc23)OCO5)c1OC, the residual activity is reported as 75%.
Molecule O=[N+]([O-])/C=C/c1ccc2c(c1)OCO2 has a residual activity of 93%.
COc1ccc2c(c1)/C(=C/c1cnc[nH]1)C(=O)N2 was tested, and the residual activity was 65%.

Each molecule was assayed against Proto-oncogene tyrosine-protein kinase ROS (Homo sapiens) (UniProt P08922). Settings: at 1 µM.
Chain of Proto-oncogene tyrosine-protein kinase ROS (Homo sapiens) (P08922 whole entry): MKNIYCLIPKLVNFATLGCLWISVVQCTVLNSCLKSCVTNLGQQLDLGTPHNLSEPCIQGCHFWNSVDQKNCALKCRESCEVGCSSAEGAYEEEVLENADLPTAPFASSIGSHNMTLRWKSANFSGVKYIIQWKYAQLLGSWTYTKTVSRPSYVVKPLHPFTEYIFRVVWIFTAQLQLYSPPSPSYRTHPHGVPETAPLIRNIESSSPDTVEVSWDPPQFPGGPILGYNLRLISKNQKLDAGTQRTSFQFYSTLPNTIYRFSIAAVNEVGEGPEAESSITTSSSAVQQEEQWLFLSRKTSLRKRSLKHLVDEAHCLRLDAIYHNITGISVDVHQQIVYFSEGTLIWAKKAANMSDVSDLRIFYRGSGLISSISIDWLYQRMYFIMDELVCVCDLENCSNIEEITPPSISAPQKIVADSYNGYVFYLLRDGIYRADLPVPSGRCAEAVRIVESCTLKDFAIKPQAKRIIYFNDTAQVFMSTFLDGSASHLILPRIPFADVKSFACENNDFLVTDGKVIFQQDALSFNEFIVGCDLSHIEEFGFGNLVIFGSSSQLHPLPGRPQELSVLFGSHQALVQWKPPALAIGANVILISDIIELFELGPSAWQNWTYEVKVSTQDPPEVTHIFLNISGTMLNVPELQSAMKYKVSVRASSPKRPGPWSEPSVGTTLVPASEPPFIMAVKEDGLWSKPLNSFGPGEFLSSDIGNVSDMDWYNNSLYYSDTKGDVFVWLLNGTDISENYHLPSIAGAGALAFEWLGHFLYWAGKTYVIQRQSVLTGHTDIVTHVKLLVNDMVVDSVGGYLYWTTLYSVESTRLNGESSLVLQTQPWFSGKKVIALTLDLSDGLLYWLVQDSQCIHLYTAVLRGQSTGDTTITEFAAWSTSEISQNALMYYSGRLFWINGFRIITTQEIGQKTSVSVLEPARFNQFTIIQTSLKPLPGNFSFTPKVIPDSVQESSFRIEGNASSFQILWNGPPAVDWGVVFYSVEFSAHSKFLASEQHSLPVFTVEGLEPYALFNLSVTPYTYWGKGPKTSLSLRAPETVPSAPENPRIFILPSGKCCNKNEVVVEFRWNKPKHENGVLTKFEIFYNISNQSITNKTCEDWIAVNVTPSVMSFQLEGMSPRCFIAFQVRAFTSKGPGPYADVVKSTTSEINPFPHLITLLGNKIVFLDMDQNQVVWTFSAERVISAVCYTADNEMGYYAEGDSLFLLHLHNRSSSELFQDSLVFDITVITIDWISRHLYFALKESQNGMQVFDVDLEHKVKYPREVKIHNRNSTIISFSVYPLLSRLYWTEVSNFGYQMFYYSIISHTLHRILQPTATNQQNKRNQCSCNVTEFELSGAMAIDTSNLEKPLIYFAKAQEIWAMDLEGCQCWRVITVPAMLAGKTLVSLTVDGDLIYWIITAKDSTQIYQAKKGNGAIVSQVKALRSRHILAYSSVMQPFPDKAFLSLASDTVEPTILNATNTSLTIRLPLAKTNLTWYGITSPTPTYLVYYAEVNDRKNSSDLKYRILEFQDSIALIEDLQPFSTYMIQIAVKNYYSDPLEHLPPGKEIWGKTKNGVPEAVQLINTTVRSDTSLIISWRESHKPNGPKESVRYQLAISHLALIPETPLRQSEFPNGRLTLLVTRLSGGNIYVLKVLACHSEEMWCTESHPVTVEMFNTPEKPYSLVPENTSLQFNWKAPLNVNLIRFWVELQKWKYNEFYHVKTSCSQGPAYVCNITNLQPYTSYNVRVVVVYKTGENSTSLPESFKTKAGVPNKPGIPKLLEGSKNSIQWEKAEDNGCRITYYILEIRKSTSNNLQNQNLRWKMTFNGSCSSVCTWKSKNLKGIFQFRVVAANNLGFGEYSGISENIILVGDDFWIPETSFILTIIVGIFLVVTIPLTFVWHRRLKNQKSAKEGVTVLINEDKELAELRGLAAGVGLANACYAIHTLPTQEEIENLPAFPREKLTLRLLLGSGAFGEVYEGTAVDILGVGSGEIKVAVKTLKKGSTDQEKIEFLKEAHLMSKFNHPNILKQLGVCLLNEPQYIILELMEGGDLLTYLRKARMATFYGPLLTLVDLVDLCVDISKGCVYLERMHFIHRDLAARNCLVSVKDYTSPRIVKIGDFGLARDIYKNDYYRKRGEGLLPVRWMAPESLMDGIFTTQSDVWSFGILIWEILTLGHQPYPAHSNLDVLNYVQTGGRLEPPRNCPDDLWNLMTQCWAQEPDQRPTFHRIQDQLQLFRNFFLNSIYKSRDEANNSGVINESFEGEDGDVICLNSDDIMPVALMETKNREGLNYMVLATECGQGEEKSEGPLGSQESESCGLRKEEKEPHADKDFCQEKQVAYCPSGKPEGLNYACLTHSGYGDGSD
CC(C)(C)c1cc(C=C(C#N)C#N)cc(Br)c1O was tested, and the residual activity was 108%.
Molecule COC(=O)[C@@]1(O)C[C@H]2O[C@]1(C)n1c3ccccc3c3c4c(c5c6ccccc6n2c5c31)C(=O)NC4 has a residual activity of 21%.
Molecule O=C1c2ccccc2-c2nc3nnnn3nc21 has a residual activity of 103%.
Molecule COc1cc2ncnc(Nc3ccc(OCc4ccccc4)cc3)c2cc1OC has a residual activity of 108%.
In the case of O=c1[nH]c2ccccc2n1C1CCN(Cc2ccc(-c3nc4cc5[nH]cnc5cc4nc3-c3ccccc3)cc2)CC1, the residual activity is reported as 96%.
CCn1cnc2c(Nc3cccc(Cl)c3)nc(N[C@@H]3CCCC[C@@H]3N)nc21 showed a residual activity of 93%.
CCc1nc(-c2ccc(OC)cc2)[nH]c1-c1ccncc1 showed a residual activity of 105%.
Molecule C[S+]([O-])c1ccc(-c2nc(-c3ccc(F)cc3)c(-c3ccncc3)[nH]2)cc1 (stereo not drawn) has a residual activity of 117%.
O=C1Nc2ccc3ncsc3c2/C1=C/c1c[nH]cn1 was tested, and the residual activity was 88%.
Molecule O=C1NC(=O)c2c1c1c3ccccc3n3c1c1c2c2ccccc2n1C1CCC3O1 has a residual activity of 94%.
Work on COc1cc(OC)c(/C=C2\C(=O)Nc3ccccc32)c(OC)c1 yielded a residual activity of 96%.
Molecule O=[N+]([O-])/C=C/c1ccc2c(c1)OCO2 has a residual activity of 95%.

These molecules were tested against Proto-oncogene tyrosine-protein kinase ROS (Homo sapiens) (UniProt P08922). Settings: at 10 µM.
CC(C)(C)c1cc(C=C(C#N)C#N)cc(Br)c1O showed a residual activity of 111%.
CC(C)[C@H](CO)Nc1nc(Nc2cccc(Cl)c2)c2ncn(C(C)C)c2n1 showed a residual activity of 96%.
Work on COC(=O)[C@@]1(O)C[C@H]2O[C@]1(C)n1c3ccccc3c3c4c(c5c6ccccc6n2c5c31)C(=O)NC4 yielded a residual activity of 3%.
Work on O=C1c2ccccc2-c2nc3nnnn3nc21 yielded a residual activity of 110%.
COc1cc2ncnc(Nc3ccc(OCc4ccccc4)cc3)c2cc1OC showed a residual activity of 101%.
Molecule O=c1[nH]c2ccccc2n1C1CCN(Cc2ccc(-c3nc4cc5[nH]cnc5cc4nc3-c3ccccc3)cc2)CC1 has a residual activity of 93%.
CCn1cnc2c(Nc3cccc(Cl)c3)nc(N[C@@H]3CCCC[C@@H]3N)nc21 showed a residual activity of 84%.
CCc1nc(-c2ccc(OC)cc2)[nH]c1-c1ccncc1 gave a residual activity of 101%.
C[S+]([O-])c1ccc(-c2nc(-c3ccc(F)cc3)c(-c3ccncc3)[nH]2)cc1 (stereo not drawn) showed a residual activity of 110%.
O=C1Nc2ccc3ncsc3c2/C1=C/c1c[nH]cn1 was tested, and the residual activity was 87%.
O=C1NC(=O)c2c1c1c3ccccc3n3c1c1c2c2ccccc2n1C1CCC3O1 showed a residual activity of 81%.
Molecule COc1cc(OC)c(/C=C2\C(=O)Nc3ccccc32)c(OC)c1 has a residual activity of 63%.
In the case of O=[N+]([O-])/C=C/c1ccc2c(c1)OCO2, the residual activity is reported as 98%.
